Experimental data: PubChem BioAssay (NCATS)

Assay: qHTS profiling for inhibitors of Plasmodium falciparum (HB3) proliferation (AID 743324);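 further: 100% = DMSO vehicle wells and 0% = artemisinin-treated control wells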
Conditions: Plasmodium falciparum HB3 blood-stage proliferation; at 28.7 µM (top of the series) unless noted
Description: Plasmodium falciparum is a virulent malarial parasite that kills 1-2 million people worldwide each year. Transmitted by mosquitoes, the sporozoite form of the parasite enters the blood stream to infect hepatocytes, where they become merozoites that infect red blood cells (erythrocytes). Within erythrocytes, merozoites begin a […] cycle of growth and division, after which the parasite is released to infect new red blood cells. Gametocytes, which form within erythrocytes as well, circulate in the bloodstream and are ingested by the mosquito, thereby completing the life cycle. To profile malarial isolates for differential chemical responses and to identify inhibitors of malarial growth, an assay that measures P. falciparum growth and replication within erythrocytes was employed. This assay uses a DNA binding fluorescent dye (SYBR Green) to detect parasite DNA following cell lysis. Because mature erythrocytes lack DNA, only Plasmodium-derived DNA is detected.
For screening 3 ul culture medium was dispensed into 1536 well black clear bottom plates (Aurora Biotechnologies) using a Multidrop Combi (Thermo Fisher Scientific Inc.), 23 nL compounds in DMSO were added by a pin tool (Kalypsys), and 5 ul of erythrocytes infected with P. falciparum (0.3% parasitemia, 2.5% hematocrit final concentration) were added. The plates were incubated at 37 C in a humidified incubator in 5% CO2 for 72 h, and 2 ul lysis buffer (20 mM Tris HCl, 10 mM EDTA, 0.16% saponin, […]% triton X, 10X SYBR Green I supplied as 10,000X […] by Invitrogen) was added to each well. The plates were mixed for 25 sec with gentle shaking and incubated overnight at room temperature in the dark. The following morning, fluorescence intensity at 485(14) nm excitation and 535(25) nm emission wavelengths was measured on an EnVision (Perkin Elmer) plate reader. Plate reads were normalized relative to the control inhibitor (0.29 uM artemisinin) and vehicle (DMSO) wells present on each plate and then corrected by an algorithm using vehicle-only control plates at the beginning and end of the compound plate stack.
`CCCCN(CCCC)CCC(OC(=O)O[C@@H]1CCC[C@]2(C1)OOC1(O2)C2CC3CC(C2)CC1C3)c1cc2c(Cl)cc(Cl)cc2c2cc(C(F)(F)F)ccc12` (stereo partly specified) showed a remaining proliferation (% of control), lower = more inhibition of 0.359%. `CSc1cccc(NC(=O)CC[C@H]2O[C@@H]3O[C@]4(C)CC[C@H]5[C@H](C)CC[C@@H]([C@@H]2C)[C@@]35OO4)c1` showed a remaining proliferation (% of control), lower = more inhibition of 0.997%. `CCCCN(CCCC)CCC(OC(=O)O[C@H]1CCC[C@]2(C1)OOC1(O2)C2CC3CC(C2)CC1C3)c1cc2c(Cl)cc(Cl)cc2c2cc(C(F)(F)F)ccc12` (stereo partly specified) gave a remaining proliferation (% of control), lower = more inhibition of 0.0614%. `C[C@@H]1[C@@H](CC(C[C@H]2O[C@@H]3O[C@]4(C)CC[C@@H]5[C@H](C)CC[C@@H]([C@H]2C)[C@@]35OO4)C(=O)NCc2ccc(F)cc2)O[C@@H]2O[C@]3(C)CC[C@H]4[C@H](C)CC[C@@H]1[C@@]24OO3` (stereo partly specified) showed a remaining proliferation (% of control), lower = more inhibition of 0.676%. Work on `C[C@H]1[C@@H](CCC(=O)Nc2ccc(F)cc2)O[C@@H]2O[C@]3(C)CC[C@@H]4[C@H](C)CC[C@@H]1[C@@]24OO3` yielded a remaining proliferation (% of control), lower = more inhibition of 0.121%. Work on `O=C1C(=O)c2ccccc2C(O)=C1C1CCC2(CC1)OOC1(O2)C2CC3CC(C2)CC1C3` (stereo unspecified) yielded a remaining proliferation (% of control), lower = more inhibition of 0.423%.
